HT1080NT lethal = qHTS for induction of synthetic lethality in tumor cells producing 2HG: qHTS for the HT-1080-NT fibrosarcoma cell line | HT-1080-NT fibrosarcoma viability, CellTiter-Glo ATP luminescence, 48 h | Potency, µM (series often up to 46.1 µM), for the others: top-dose activity, negative = less viability, actives largely listed as cytotoxic | actives 1.6% (n = 360,000);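 also: NT is the 2HG producing partner of a matched IDH1 knockdown line; potency is read from the fitted curve at half-maximal effect; 0% = DMSO-treated cells and -100% = media-only wells without cells; nearly all actives have a fitted effect of over 55% in size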
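Fibrosarcoma NT cells, 750 per well in 5% FBS RPMI, were exposed to compound for 48 hours. Viability: CellTiter-Glo luminescence.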
IL1B secr inh = qHTS for Inhibitors of Inflammasome Signaling: IL-1-beta AlphaLISA Primary Screen. THP-1 LPS/ATP IL-1B secretion, AlphaLISA, 16 h; stronger effect = lower value. activity change, % at 57.5 µM. actives 4.7% (n = 360,000). AID 743279, 2014; in the data active = activity change below about -50%; inconclusive = mostly about -30% to -49%
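Secreted IL-1B measured by AlphaLISA bead assay after 16 h compound exposure of THP-1 cells; compounds (final up to 57.5 uM) added 1 h before LPS (250 ng/mL) and ATP (1.25 mM) stimulation; lower signal means less secretion.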
uPA generation = qHTS for Inhibitors of Cell Surface uPA Generation; AID 540303, 2011; cell surface uPA generation assay, qHTS; actives 0.31% (n = 330,000); Potency, µM (top dose mostly 38.3 µM), for inactives: at the highest dose activity change, negative = inhibition, hits mostly inhibitors; active = well fitted inhibition curve with a large enough effect; inconclusive = small, poorly fitted or top-dose-only effect; inactive = no such curve, though single readings can be large or run the other way; tested in mouse RAW 264.7 cells; also: potency is read from the fitted curve at half-maximal effect; nearly all actives have a fitted effect of over 55% in size
TDP1 cell CPT = qHTS for Inhibitors of human tyrosyl-DNA phosphodiesterase 1 (TDP1): qHTS in cells in presence of CPT; AID 686979, 2013; actives 12% (n = 420,000); chicken DT40 Tdp1-/-;hTDP1 cells + 20 nM CPT, ATP luminescence, 48 h; Potency, µM (series often up to 46.2 µM), for inactives: top-dose activity change, negative = growth inhibition, usual class: inhibitors; also: potency is read from the fitted curve at half-maximal effect; nearly all actives have a fitted effect of over 55% in size
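Cell growth measured by CellTiter-Glo luminescence after a minimum 48 h, 37 C compound exposure with 20 nM CPT in Tdp1-knockout DT40 cells stably expressing hTDP1, seeded 400/well; qHTS titration format.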
HT1080 IDH1KD tx = qHTS for induction of synthetic lethality in tumor cells producing 2HG: qHTS for the HT-1080-IDH1KD cell line; HT-1080 IDH1 knockdown viability, ATP luminescence, 48 h; Potency, µM (titrated, usually from 46.1 µM), for inactives: top-dose activity, negative = toxicity, most hits filed as cytotoxic; actives 2% (n = 360,000);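 also: potency is read from the fitted curve at half-maximal effect; 0% = DMSO wells and -100% = cell-free medium wells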
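HT-1080-IDH1KD cells (IDH1 knocked down), 750/well in RPMI with 5% FBS, treated with compound 48 h at 37 degrees C. Viability by CellTiter-Glo luminescence, normalised to DMSO and no-cell wells; concentration-response curves classed.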
DT40 TDP1 no CPT = qHTS for Inhibitors of human tyrosyl-DNA phosphodiesterase 1 (TDP1): qHTS in cells in absence of CPT. DT40 Tdp1-/- hTDP1 cells, no CPT, ATP luminescence, 48 h. Potency, µM (doses to about 46.2 µM), inactives show at the highest dose activity change, negative = growth inhibition, usual class: inhibitors. actives 15% (n = 420,000); also: potency is read from the fitted curve at half-maximal effect; nearly all actives have a fitted effect of over 55% in size
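Growth kinetics read by CellTiter-Glo luminescence after ≥48 hr at 37 °C. Cells: DT40 Tdp1-/- stably carrying human TDP1, 400 per well, compound exposure in the absence of CPT (DMSO vehicle).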
Active calls of the source: *; i = inactive; u = inconclusive; x = no result shown; [ ] = dose if it differs, or a comment. Sampled rows, rich in hits. Any-hit rate of the full collection: about 19%. Unless noted, calls follow the shape of the dose curve; as a rule, active = well fitted curve in the direction sought with a large enough effect; inconclusive = small, poorly fitted or top-dose-only effect, or another doubt; inactive = no such curve, though single readings can be large; an effect the other way counts as inactive or inconclusive. Unless noted, % is scaled to controls: 0 for no effect and ±100 for the full control effect.

SMILES	HT1080NT lethal	IL1B secr inh	uPA generation	TDP1 cell CPT	HT1080 IDH1KD tx	DT40 TDP1 no CPT
Cc1nn(-c2ccccc2)c(N)c1N=Nc1cccnc1	10%	0	u	u	9%	u
COc1cc(OC)c(/C=C/c2ccc3ccccc3[n+]2C)c(OC)c1	x	x	x	0.1µM*	x	0.1µM*
O=C(Cn1cc[n+](CC(=O)c2ccc(Cl)cc2Cl)c1)c1ccc(Cl)cc1Cl	-15%	-82*	9%	u	-8%	26µM*
CN1CCN(c2ncc3c(n2)CCN(Cc2cc(Br)cs2)C3)CC1	x	x	x	16µM*	x	u
c1ccc2c(c1)ncc1nncn12	x	x	x	-6%	x	-20%
O=C(Nc1ccc(C(F)(F)F)cn1)Nc1cccs1	0%	1	0%	1%	12%	8%
CC(=O)Nc1ccc(S(=O)(=O)NCCSCc2ccccc2Cl)cc1	-5%	-7	-3%	9.2µM*	u	18µM*
NC(Cc1ccc(C(F)(F)F)cc1)c1csc(Nc2ccc(C(=O)NCCCO)cn2)n1 (centres undefined)	u	-23	x	u	u	16µM*
CCOC(=O)c1cnc2c(C)cc(C)cc2c1NCCCN1CCOCC1	-5%	-71*	u	u	-7%	u
CC(Oc1cccc(Cl)c1)C(=O)Nc1cc(Cl)ccc1N1CCOCC1 (centres undefined)	6%	-14	9%	21µM*	4%	u
CCOc1ccc(C(=O)Nc2cccc(NC(=O)c3ccc(Cl)cc3Cl)c2)cc1	x	x	x	u	x	21µM*
CCOc1ccc(Br)cc1/C=N/NC(=O)c1ccncc1	-1%	40	-5%	u	-1%	u
CCc1ccc2oc(C(=O)Nc3ccccc3OC)cc(=O)c2c1	x	x	x	-23%	x	-22%
Cc1nn(C(C)C(=O)NCc2cccc(F)c2)c(=O)c2c1sc1ccccc12 (centres undefined)	x	x	x	-5%	x	u
Cc1cc(C)n2c(Nc3ccccc3)c(-c3ccc(C)o3)nc2n1	5%	x	x	u	15%	u
COc1ccc(NC(=O)C2CCN(S(=O)(=O)c3ccc(N4CCCC4=O)cc3)CC2)cc1OC	-1%	13	5%	-11%	0%	11%
O=C(CC1CC1)Nc1ccc2c(c1)[C@H]1C[C@H](CC(=O)N3CCc4ccccc4C3)O[C@@H](CO)[C@H]1O2	2%	8	x	-20%	6%	6%
CC(C)=CCN1CCN(Cc2cnc(-c3ccccc3)s2)CC1CCO (centres undefined)	0%	-12	-9%	26µM*	0%	u
Cc1cc(C)c2sc(N(Cc3cccnc3)C(=O)CCOc3ccccc3)nc2c1	x	x	x	18µM*	x	u
CCOC(=O)c1scc(-c2ccccc2)c1S(=O)(=O)N1CCN(c2ccc(Cl)cc2)CC1	x	x	x	u	x	13µM*
C[C@H](CO)N1C[C@H](C)[C@@H](CN(C)C(=O)Nc2ccc3c(c2)OCO3)Oc2c(NS(=O)(=O)c3ccc(F)cc3)cccc2C1=O	1%	15	7%	0%	5%	-13%
COc1ccccc1-c1nnc2sc(-c3cc4ccccc4o3)nn12	u	101	-10%	1.2µM*	1.5µM*	1µM*
COc1ccc2nc(N(Cc3cccnc3)C(=O)Cc3ccccc3)sc2c1	x	x	x	-13%	x	-7%
COc1cc2c(c(O)c1OC)-c1c(cc(OC)c(OC)c1OC)C[C@@H](C)[C@@H](C)C2	8%	-11	-21%	u	11%	u
COC(=O)CN(C(=O)CSc1nnc(-c2cccc(OC)c2)o1)c1ccc(OC)cc1	-1%	-6	-2%	u	-1%	u
SMILES	HT1080NT lethal	IL1B secr inh	uPA generation	TDP1 cell CPT	HT1080 IDH1KD tx	DT40 TDP1 no CPT
CNC(=O)c1c(NC(=O)c2cc(=O)c3cc(C)c(C)cc3o2)sc2c1CCCC2	x	x	x	-4%	x	-5%
O=S(=O)(Nc1nc2ccccc2nc1Nc1cccc(S(=O)(=O)N2CCCCC2)c1)c1ccccc1	6.5µM*	-27	-3%	6.5µM*	u	5.8µM*
COc1ccc(/C=C2\SC(=S)N(CCC(=O)N3CCCCC3)C2=O)cc1	1%	-6	1%	u	9%	u
COC(=O)COc1cccc2c(=O)n(CC(=O)NCc3ccc(F)cc3)ccc12	u	-13	0.63µM*	1µM*	3.7µM*	1.2µM*
COc1ccc(C(=O)NCC(c2cccnc2)N2CCc3ccccc32)cc1OC (centres undefined)	x	x	x	15µM*	x	21µM*
COc1cc(NC(=O)CN2C(=O)c3ccccc3Sc3ccc(C(=O)N4CCCC4)cc32)cc(OC)c1	x	x	x	1%	x	u
CCOC(=O)c1nc(Nc2ccc(C(=O)OC(C)C)cc2)c2ccccc2n1	x	x	x	5.2µM*	x	4.1µM*
COc1cc(C2SC[C@H]3C(=O)N(c4ccccc4)C(=O)N23)cc(OC)c1OC (some centres undefined)	x	x	x	-26%	x	u
O=C(Cn1cnc2c(cnn2-c2ccccc2)c1=O)Nc1cc(S(=O)(=O)N2CCOCC2)ccc1Cl	-5%	14	-7%	u	-5%	23µM*
CC1CCN(C(=O)COC(=O)Cc2ccc(Br)cc2)CC1	13%	5	10%	24%	18%	2%

Bioassay records as filed in PubChem BioAssay.
